Screens from PubChem BioAssay.
A selection: hits, their analogues and other compounds. The true share with any hit is near 2.1%.
Ba/F3 V617F tox = lowers viability of Ba/F3 cells expressing EpoR and JAK2V617F | hit rate 1.1% among 220,000 | inhibition, % at 5.6 µM | ATP luminescence | AID 1446;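 active means inhibition above the campaign mean plus 3 SD over all tested compounds, cut at about 24% in these data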;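 further: cytokine-independent growth of Ba/F3 cells driven by EpoR plus mutant JAK2; 0% = DMSO-treated cells and 100% = JAK inhibitor I control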
KLF5 inhibitor = suppresses KLF5 promoter-driven expression; DLD-1 KLF5 promoter-luciferase reporter, luminescence; inhibition, % at 5 µM; hit rate 0.23% among 290,000; AID 1700;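 active means inhibition above a per-plate limit of that plate's mean compound inhibition plus 3 SD, cut at about 60% in these data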;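 further: 0% = DMSO wells and 100% = LY294002 at 200 µM; higher means less KLF5 promoter-driven luciferase light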
IEC-6 cytotox = counter-screen for KLF5 inhibitors: cytotoxicity in IEC-6 cells. AID 1825. inhibition, % at 5 µM. IEC-6 cytotoxicity, luminescence viability. hit rate 0.78% among 290,000; in the data active means inhibition above about 22%;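 further: 0% = plate median of test compound wells and 100% = cytotoxic reference compound wells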
APP 5UTR inh = APP translation inhibition. hit rate 0.82% among 190,000. SH-SY5Y APP 5'UTR-luciferase reporter, luminescence. inhibition, % at 2 µM. AID 1285;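 active means inhibition above a set limit, derived from the sample mean plus 3 SD, cut at about 45% in these data; inconclusive means one replicate passes the limit while the other fails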
BaF3 tox = counter-screen for JAK2V617F inhibitors: parental Ba/F3 viability inhibitors. AID 1486. CellTiter-Glo ATP luminescence. hit rate 1.1% among 220,000. inhibition, % at 5.6 µM;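 active means inhibition above a per-campaign cutoff, the mean inhibition of all tested compounds plus 3 SD, cut at about 27% in these data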;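 further: 0% = DMSO wells and 100% = JAK Inhibitor I control wells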
aSyn 5UTR inh = 5' untranslated region of α-synuclein, MLPCN primary screen | alpha-synuclein 5'UTR reporter, inhibitor activity | inhibition, % (tested at 7.5 µM) | hit rate 0.82% among 300,000 | AID 1813; in the data active means inhibition above about 60%; inconclusive means no clear call, values can overlap the other calls;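 further: H4 neuroglioblastoma cells stably carrying SNCA 5'UTR luciferase fusion; 0% = DMSO wells and 100% = positive control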
The depositor's hits bear a star; ? = inconclusive; · = no result given.

SMILES | Ba/F3 V617F tox | KLF5 inhibitor | IEC-6 cytotox | APP 5UTR inh | BaF3 tox | aSyn 5UTR inh
O=C(Nc1cccc(Cl)c1)Nc1cccc(C(=O)O)c1 | 0 | 6 | -6 | · | -2 | 55
COc1ccc(NC(=O)CSc2nccn2Cc2ccco2)cc1OC | · | -58 | 2 | · | · | -33
Cc1ccc2nc(NC(=O)c3ccco3)sc2c1 | -1 | 59 | 2 | -84 | 4 | 85*
CSc1nc2sc3c(c2c(=O)[nH]1)CC(C)(C)OC3 | · | -31 | -1 | · | · | -15
CC(=O)Nc1ccc(C(=O)Nc2nc(-c3ccccn3)cs2)cc1 | 2 | -30 | 4 | -1 | 11 | -46
CC[n+]1c(/C=C/N(C)c2ccccc2)oc2ccc(Cl)cc21 | 54* | 6 | 0 | -10 | 59* | 18
COc1ccc(-n2c(-c3ccc(Br)cc3)nc(=S)c3c2CCCC3)cc1 | -3 | -11 | -1 | 8 | 4 | -49
COc1ccc(NC(=O)C(=O)NCC(c2ccco2)N2CCc3ccccc32)cc1 (configuration not stated) | · | · | · | · | · | 85*
O=C(Nc1ccc(-c2nc3ccccc3s2)cc1)C1=COCCO1 | 0 | -99 | -8 | -102 | 6 | 94*
O=C(Nc1nc2ccccc2[nH]1)c1ccccc1 | 4 | -36 | 13 | -214 | 8 | 54
COc1ccc(C(=O)c2ccc(Cl)cc2)cc1 | 1 | 2 | 8 | -2 | 6 | -38
Oc1ccc(CNc2ccccc2F)c2cccnc12 | 3 | 8 | -4 | 48* | 2 | 87*
CCN(CC)S(=O)(=O)c1ccc(N2CCOCC2)c(NC(=O)c2cc(-c3ccccn3)nc3ccccc23)c1 | -2 | 10 | -1 | 39 | 10 | 88*
CCOC(=O)C1CCN(C(=O)CC2(CC(=O)O)CCCC2)CC1 | · | -7 | 1 | · | · | 4
CC1CCN(c2nc3ccc(C(=O)O)cc3s2)CC1 | -1 | 62 | -3 | 46* | 3 | 106*
COc1cc(/C=C2\SC(=S)N(CCC(=O)NC3CCCC3)C2=O)cc(OC)c1OC | · | -20 | 4 | · | · | -71
N#Cc1ccc(N/N=C/c2cn(-c3ccccc3)nc2-c2ccccc2)c([N+](=O)[O-])c1 | -1 | -7 | 0 | 75* | 7 | 22
Cc1ccc(NC(=O)Cc2sc(C)nc2-c2ccc(C)cc2)cc1 | 21 | 6 | 2 | -8 | 39* | -6
CC(=O)[C@@]1(O)[C@H](C)CC2C3CC=C4CC(OP(=O)(O)O)CC[C@]4(C)C3CC[C@@]21C (some centres not stated) | · | -7 | -2 | · | · | 16
CCOc1ccccc1NC(=O)C(=O)N/N=C/c1cc(Br)ccc1O | -1 | -23 | 8 | 59* | 4 | 51
CCOc1ccc(-c2cccc(NC(=O)c3ccco3)c2)nn1 | · | · | · | · | · | 0
Cc1cc(C)c2c(CCl)cc(=O)oc2c1 | -4 | -8 | -7 | 94* | -8 | 91*
CCOC(=O)N1CCN(c2ncnc3c2[nH]c2ccc(OC)cc23)CC1 | 4 | -41 | 6 | -6 | 9 | 0
O=C(C[n+]1cc(-c2ccccc2)n2c1CCCCC2)c1ccc(Br)cc1 | 61* | -2 | -1 | 7 | 73* | 13
COc1ccccc1NS(=O)(=O)c1cccs1 | -3 | -33 | 3 | -3 | 1 | 24
SMILES | Ba/F3 V617F tox | KLF5 inhibitor | IEC-6 cytotox | APP 5UTR inh | BaF3 tox | aSyn 5UTR inh
CCCOc1ccc(C(=O)Nc2ccc3c(c2)OCCO3)cc1 | · | -88 | -2 | · | · | -40
O=[N+]([O-])c1cccc(-c2ccc(/C=N/Nc3nc(N4CCCCC4)nc(N4CCCCC4)n3)o2)c1 | -2 | -23 | -5 | -23 | -4 | 73*
O=C(CCCN1C(=O)/C(=C/c2ccc3c(c2)OCO3)SC1=S)Nc1ccc(C(=O)O)cc1 | · | 10 | 3 | · | · | 102*
NC(=S)N/N=C/c1ccccc1OCCSc1ccc(Cl)cc1 | 44* | -22 | 0 | -36 | 44* | 2
CN1/C(=C\C(=O)Nc2ccc(Cl)cc2)C(C)(C)c2ccccc21 | 1 | -42 | -2 | -30 | 4 | -7
COc1cccc(-c2cc(C(=O)N3CCOCC3)no2)c1 | · | -112 | -2 | · | · | -41
Cc1cc(SCC(=O)N/N=C/c2ccc(O)c(O)c2O)c(C)cc1Br | -4 | 27 | -5 | 6 | -1 | 68*
NNC(=O)c1oc2ccccc2c1-n1cccc1 | 6 | -16 | 8 | 62* | 9 | 2
O=S(=O)(NCC1CCCO1)c1ccc(Cl)cc1 (configuration not stated) | · | -76 | -2 | · | · | 1
CSc1ncccc1C(=O)NNC(=O)c1ccc(NS(=O)(=O)c2cccs2)cc1 | · | · | · | · | · | 8
Cc1c(C(=O)NCc2ccc3c(c2)OCO3)oc2ccc(Br)cc12 | -5 | -9 | -1 | 8 | 0 | 7
O=Nc1ccc(O)c2ncccc12 | 99* | 10 | 19 | · | 103* | -236
CN1C(=O)c2ccc(Oc3ccccc3)cc2C1=O | · | · | · | · | · | -8
COc1cnc(-c2ccccn2)nc1N(C)C | -2 | 4 | 20 | 34 | 1 | 99*
O=C(N1CCCCC1)N1CCN(C(=O)N(c2ccccc2)c2ccccc2)CC1 | 1 | -28 | 3 | 6 | 8 | 1
CC1(C)CC(=O)C2=C(C1)N(CC1CCCO1)C(=O)NC2(C(F)(F)F)C(F)(F)F (configuration not stated) | -2 | -14 | -2 | 7 | 38* | 10
COc1ccc(N2CCc3c(C)nc4c(OC)cccc4c32)cc1 | 87* | 57 | 70* | 86* | 78* | 89*
COc1ccccc1OCC(=O)Nc1cc(C(F)(F)F)ccc1-n1cncn1 | · | · | · | · | · | 0
CSCC[C@H](N)C(=O)N1CCC(C(=O)N[C@@H](C)C(=O)NCc2ccc(F)cc2)CC1 | · | -2 | -5 | · | · | 2
COc1ccc(Nc2oc(COc3ccc(C)cc3)nc2C#N)cc1 | 4 | -31 | 0 | -2 | 4 | 68*
O=C(NC(c1ccc(Cl)cc1)c1cc(Cl)c2cccnc2c1O)c1cccnc1 (configuration not stated) | 4 | -14 | 5 | 79* | 9 | 98*
CN1CCN(CC(=O)Nc2nc3c(s2)CCCC3)CC1 | -4 | -3 | 2 | · | 2 | -18
O=C(Nc1ccc(Oc2cccc(C(F)(F)F)c2)nc1)c1ccco1 | 0 | -30 | 8 | · | -2 | 39
CC(=NC1CC1)c1c(-c2ccccc2)[nH]n(-c2nc3ccccc3s2)c1=O | 0 | -47 | -2 | -6 | 5 | -33
CCCOCc1ccc(O)c2ncccc12 | -4 | 16 | 2 | · | 3 | 46
Cc1cc(C(=O)N/N=C/c2ccc([N+](=O)[O-])s2)n[nH]1 | 6 | 12 | 3 | · | 3 | 79*
CCn1nnc2cc(C(=O)Nc3cc(OC)cc(OC)c3)ccc21 | · | · | · | · | · | -57
O=[N+]([O-])/C=C/c1cn(Cc2ccc(Cl)cc2)c2ccccc12 | -4 | 1 | 2 | -8 | 0 | 65*
Cc1nc(=O)c(-c2ccccc2)c(C)n1Cc1ccccc1 | -4 | -16 | -8 | 48* | 4 | 1
